SMILES strings stand for the structures. This is one part of the list. Active and inactive are the calls of the source. Cut-off read from the data, not from the text of the source: active = activation above about 18%; inactive = the rest.

The values that follow come from PubChem BioAssay AID504913 (The Scripps Research Institute Molecular Screening Center, 2011).

The assay is described as follows: activation of mu-delta opioid heterodimer signal – cell-based, luminescence, counter-screen for HTR5A agonist project (AID 504913). The note with it: U2OS counter-screen cells, complementation luminescence, 3 h; at 9.3 µM; stronger effect = higher value.
On to `CCOc1ccc(NC(=O)Nc2cc(C)on2)cc1`, for which the activation is 0.12% (inactive).

Take `O=C(CC(O)(C(F)(F)F)C(F)(F)F)Nc1ccc(Cl)c(Cl)c1`: the activation was -1.36% (inactive).

With `CCCOc1ccc(C(=O)C(CCC(CNCC)C(=O)c2ccc(OCCC)cc2)CNCC)cc1` (stereo not given), the activation is -0.5% (inactive).

For `O=C(CNCc1ccco1)Nc1cc(S(=O)(=O)N2CCOCC2)ccc1N1CCCC1`, the activation was 3.16% (inactive).

Regarding `CC(C)OC(=O)c1c(NC(=O)c2ccco2)sc2c1CCCC2`, the activation is 4.46% (inactive).

For `CC(=O)N1CCN(c2ccccc2NC(=S)NC(=O)c2cc3ccccc3o2)CC1`, the activation was 0.56% (inactive).

Turning to `COc1ccccc1S(=O)(=O)NCc1ccc(C(=O)N(C)Cc2ccc(F)cc2)cc1`, the activation was 3.43% (inactive).

In the case of `O=C(CC1Nc2ccccc2NC1=O)Nc1ccccc1` (stereo not given), the activation was 2.23% (inactive).

On to `CCOC(=O)c1cnc2sccn2c1=O`, for which the activation was 1.07% (inactive).

Regarding `Cc1ccccc1CN1CCN(CC(=O)NCc2ccccn2)C1=O`, the activation was 0.64% (inactive).

Consider `CC(NC(=O)c1cc(-c2ccccc2)on1)c1ccccc1` (stereo not given), for which the activation is 40.1% (active).

Consider `CCN(CC(=O)Nc1cccc(S(=O)(=O)N2CCCCC2)c1)Cc1ccccc1`, for which the activation is 4.65% (inactive).

`Cc1ccc(CN2CCN(Cc3ccc(OCCO)cc3)CC2CCO)o1` (stereo not given): the activation was -0.37% (inactive).

Turning to `Cc1oc2c(F)c(F)c(F)c(F)c2c1S(=O)(=O)Nc1cccc(C(F)(F)F)c1`, the activation was -0.99% (inactive).

Turning to `Cc1ccc(C(=O)N/C(=C/c2ccco2)C(=O)NCCc2c[nH]c3ccccc23)cc1C`, the activation was 0.35% (inactive).

As for `CCCN(CCc1ccccc1)C1CCc2c(O)cccc2C1` (stereo not given), the activation is 11.3% (inactive).

For `CC(=O)c1c(C)[nH]c(C(=O)OCC(=O)Nc2c(C)cccc2C)c1C`, the activation is 1.59% (inactive).

Turning to `COc1ccc(-c2ocnc2C(=O)Nc2ccc3c(c2)CCC3)cc1`, the activation was -2.69% (inactive).

For the molecule `COc1cccc(/C=N/NC(=O)c2[nH]nc3c2CCc2ccccc2-3)c1O`, the activation was -4.02% (inactive).

For `COc1ccc(C(=O)O/N=C(\N)Cc2ccc(Cl)cc2Cl)cc1OC`, the activation was 9.9% (inactive).

As to `COC(=O)c1cc(C(=O)OCC(=O)Nc2cc(C)on2)cc([N+](=O)[O-])c1`, the activation was 1.24% (inactive).

For the molecule `Cc1cccc2sc(N(CCCN(C)C)C(=O)CCS(=O)(=O)c3ccccc3)nc12`, the activation is 0.46% (inactive).

Turning to `CN(c1ccccc1)S(=O)(=O)c1cc(C(=O)N2CCN(c3ncccn3)CC2)ccc1Cl`, the activation was -0.79% (inactive).

As for `Cc1ccc(CCC(=O)Nc2ncc(Cc3cc(Cl)ccc3Cl)s2)o1`, the activation was 32.2% (active).

`Cc1c(C(=O)OCC(=O)N(CCC#N)c2ccccc2)oc2c1ccc1ccccc12`: the activation is 1.04% (inactive).
